Reference: paper PMC4336329 (PLoS ONE, 2015)
The campaign covered roughly 310,000 compounds. About 14,000 (4.5%) showed an effect of 50% or more. Effects have a minus sign here. The entries come from a sample that favours strong results as a whole.

Biological target: human ether-à-go-go-related gene (hERG) potassium channel (human, UniProt Q12809)
Experiment: primary screen, population patch clamp on CHO cells stably expressing hERG; higher = less effect of the substance
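Note: peak tail current of the secondary pulse compared with the same well before compound.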

human ether-à-go-go-related gene (hERG) potassium channel, sequence (Q12809 whole entry, looked up): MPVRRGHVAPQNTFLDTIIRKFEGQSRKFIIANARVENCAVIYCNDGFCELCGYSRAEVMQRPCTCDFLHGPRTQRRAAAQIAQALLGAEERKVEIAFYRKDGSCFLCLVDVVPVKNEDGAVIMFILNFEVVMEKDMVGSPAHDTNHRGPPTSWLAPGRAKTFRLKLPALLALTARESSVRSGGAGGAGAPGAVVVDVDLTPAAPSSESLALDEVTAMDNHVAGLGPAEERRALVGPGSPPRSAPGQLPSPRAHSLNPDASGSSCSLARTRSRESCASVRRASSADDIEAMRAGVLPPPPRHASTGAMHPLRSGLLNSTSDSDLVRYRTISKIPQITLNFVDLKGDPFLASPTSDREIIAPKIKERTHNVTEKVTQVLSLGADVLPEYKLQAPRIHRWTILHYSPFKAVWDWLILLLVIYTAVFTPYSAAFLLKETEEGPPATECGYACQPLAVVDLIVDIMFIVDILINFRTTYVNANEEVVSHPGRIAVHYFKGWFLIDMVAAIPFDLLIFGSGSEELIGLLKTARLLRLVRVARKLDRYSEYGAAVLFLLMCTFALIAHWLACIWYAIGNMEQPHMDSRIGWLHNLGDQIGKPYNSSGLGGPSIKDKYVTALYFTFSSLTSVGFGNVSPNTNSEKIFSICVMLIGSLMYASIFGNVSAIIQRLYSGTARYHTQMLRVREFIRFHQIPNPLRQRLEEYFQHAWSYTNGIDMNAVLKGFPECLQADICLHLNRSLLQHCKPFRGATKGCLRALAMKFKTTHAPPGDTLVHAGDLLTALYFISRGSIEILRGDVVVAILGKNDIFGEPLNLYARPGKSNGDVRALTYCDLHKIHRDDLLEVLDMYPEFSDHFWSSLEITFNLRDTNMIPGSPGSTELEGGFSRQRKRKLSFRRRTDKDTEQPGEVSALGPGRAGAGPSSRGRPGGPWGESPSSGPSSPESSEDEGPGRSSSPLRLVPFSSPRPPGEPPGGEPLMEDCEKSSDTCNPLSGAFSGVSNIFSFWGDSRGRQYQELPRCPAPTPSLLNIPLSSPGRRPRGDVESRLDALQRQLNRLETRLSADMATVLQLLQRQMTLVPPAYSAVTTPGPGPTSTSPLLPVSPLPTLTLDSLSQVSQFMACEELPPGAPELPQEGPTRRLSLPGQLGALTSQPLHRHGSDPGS

Going from `COc1ccccc1NC(=O)c1ccc(N2CC3CC(C2)c2cccc(=O)n2C3)c(NC(=O)c2cccnc2)c1` (stereo not drawn) to `CSc1ccccc1NC(=O)c1ccc(N2CC3CC(C2)c2cccc(=O)n2C3)c(NC(=O)c2ccncc2)c1` (stereo not drawn), the “hERG current change (%, negative = inhibition) at 10uM” value falls from 6.33% to -30.1%.

Going from `[Cl-].c1ccc(Cc2cc[n+](Cc3ccccc3)cc2)cc1` to `OCCC1CN(CCCc2ccccc2)CCN1Cc1ccccc1` (stereo not drawn), the “hERG current change (%, negative = inhibition) at 10uM” value falls from 4.13% to -64%.

First: O=C(Nc1ccccc1N1CCCC1)c1cccnc1Cl
Second: Cc1cccc(Cl)c1NC(=S)NCCc1ccccn1
The “hERG current change (%, negative = inhibition) at 10uM” value of the first is lower: 4.72% for the first, 11.9% for the second.

Compared with `COc1ccc(C(=O)NC(=S)Nc2nc(C)cc(C)n2)cc1Br`, `COc1ccc(C(=O)n2nc(-c3ccco3)nc2SC)cc1OC` is lower in “hERG current change (%, negative = inhibition) at 10uM” value: 23.1% for the first, 3.41% for the second.

First: CCOc1ccc2nc(SCC(=O)NCc3ccc4c(c3)OCO4)[nH]c2c1
Second: Cc1ccc(OCc2nnc(SCC(=O)Nc3ccc4c(c3)OCCO4)n2Cc2ccco2)cc1
The “hERG current change (%, negative = inhibition) at 10uM” value of the first is lower: -24.2% for the first, 6.31% for the second.

First: CCCNc1ccc(C(=O)OCC)cc1[N+](=O)[O-]
Second: CCOC(=O)c1cc(-c2ccc(OC)cc2)nn1-c1ccc(C(=O)O)cc1
The “hERG current change (%, negative = inhibition) at 10uM” value of the first is lower: -6.67% for the first, 16.3% for the second.

Compared with `Cc1ccc(C(C(=O)NCc2ccco2)N(C(=O)Cc2cccs2)c2cccnc2)cc1` (stereo not drawn), `CN(c1ccc(C(=O)NCc2ccco2)cc1)S(C)(=O)=O` is lower in “hERG current change (%, negative = inhibition) at 10uM” value: 20.4% for the first, 5.87% for the second.

Compared with `O=S(=O)(Nc1ccc2ccccc2c1)c1ccccc1`, `COc1ccc(C2Nc3ccccc3C(=O)N2NS(=O)(=O)c2ccccc2)cc1OC` (stereo not drawn) is higher in “hERG current change (%, negative = inhibition) at 10uM” value: 1.5% for the first, 13.5% for the second.

Going from `CCOc1ccc(CCNC(=O)COC(=O)Cc2ccc(F)cc2)cc1OCC` to `CC(C)CCNC(=O)C(c1ccco1)N(CCCO)C(=O)Cn1nnc(-c2ccc(F)cc2)n1` (stereo not drawn), the “hERG current change (%, negative = inhibition) at 10uM” value rises from -26.6% to -20.2%.

Compared with `CC(C)c1ccc(/C=C(\c2nc3ccccc3[nH]2)S(=O)(=O)c2ccccc2)cc1`, `O=C(Nn1c(-c2ccccc2)nc2ccccc2c1=O)c1ccc([N+](=O)[O-])cc1` is lower in “hERG current change (%, negative = inhibition) at 10uM” value: 8.64% for the first, -15.4% for the second.

Going from `COc1ccc(OC)c(CNc2ccc(F)c(Cl)c2)c1` to `COc1ccc2c(c1)c(C(C)=O)c(C)n2CCc1ccc(OC)c(OC)c1`, the “hERG current change (%, negative = inhibition) at 10uM” value falls from 2.7% to -6.52%.

Going from `COCCCn1c(=O)c2sccc2n2c(CCCC(=O)N(C)Cc3ccco3)nnc12` to `CCN(CC)C(=O)CSC1=C(C#N)C(c2ccco2)C(C(=O)OCCOC)=C(C)N1` (stereo not drawn), the “hERG current change (%, negative = inhibition) at 10uM” value rises from -22.8% to 10.5%.

Compared with `Cc1ccccc1-n1c(-c2ccc(Br)o2)n[nH]c1=S`, `S=c1[nH]nc(-c2ccccc2)n1/N=C/c1ccc(-c2ccccc2Cl)o1` is higher in “hERG current change (%, negative = inhibition) at 10uM” value: 13.5% for the first, 25.4% for the second.

Compared with `COc1ccc2ccc(O)c(CN3CCN(S(=O)(=O)c4cc([N+](=O)[O-])ccc4C)CC3)c2c1`, `Cc1cccc(-c2nc3ccccc3c(=O)n2NC(=O)c2ccc([N+](=O)[O-])c(C)c2)c1` is higher in “hERG current change (%, negative = inhibition) at 10uM” value: -4.29% for the first, 14.5% for the second.

Going from `C=CCOC(=O)C1=C(C)NC(SCC(=O)N(CC)CC)=C(C#N)C1c1ccccc1` (stereo not drawn) to `C=CCOC(=O)C1=C(C)NC(SCC(=O)N(CC)CC)=C(C#N)C1c1ccco1` (stereo not drawn), the “hERG current change (%, negative = inhibition) at 10uM” value falls from -21.9% to -51.3%.

Going from `CC(C)=CCN1CCN(CCCc2ccccc2)CC1CCO` (stereo not drawn) to `CC(C)CCN1CCN(CCCc2ccccc2)CC1CCO` (stereo not drawn), the “hERG current change (%, negative = inhibition) at 10uM” value falls from -26.8% to -46.6%.

First: OCCC1CN(CCCc2ccccc2)CCN1CCc1ccccc1 (stereo not drawn)
Second: OCCC1CN(CCCc2ccccc2)CCN1Cc1ccc(F)cc1 (stereo not drawn)
The “hERG current change (%, negative = inhibition) at 10uM” value of the first is lower: -77.2% for the first, -66.6% for the second.

Going from `CC(C)(C)CN1CCN(CCCc2ccccc2)C(CCO)C1` (stereo not drawn) to `CC(C)CN1CCN(CCCc2ccccc2)C(CCO)C1` (stereo not drawn), the “hERG current change (%, negative = inhibition) at 10uM” value rises from -53.7% to -35.5%.

Going from `CC(C)N1CCN(CCCc2ccccc2)CC1CCO` (stereo not drawn) to `CC(C)/C=C/CN1CCN(CCCc2ccccc2)C(CCO)C1` (stereo not drawn), the “hERG current change (%, negative = inhibition) at 10uM” value falls from -4.39% to -73.4%.

Going from `CC(C)(C)CN1CCN(CC#Cc2ccccc2)CC1CCO` (stereo not drawn) to `CCC(CC)N1CCN(CCc2ccccc2)C(CCO)C1` (stereo not drawn), the “hERG current change (%, negative = inhibition) at 10uM” value falls from 0.803% to -19%.

First: CSc1ccccc1NC(=O)CSc1nnc(CNC(=O)c2ccccc2F)n1C
Second: Cn1cccc1C(=O)NC(=O)COC(=O)c1ccccc1O
The “hERG current change (%, negative = inhibition) at 10uM” value of the first is higher: 11.2% for the first, -6.93% for the second.

Going from `O=C(NCCS(=O)(=O)N1CCN(c2ccc(F)cc2)CC1)C12CC3CC(CC(C3)C1)C2` to `CCOc1ccc(Br)cc1S(=O)(=O)N1CCC(C(N)=O)CC1`, the “hERG current change (%, negative = inhibition) at 10uM” value rises from -10.5% to -8.56%.

Compared with `CS(=O)(=O)c1ccc([C@@H](O)[C@@H](CF)NC(=O)C(Cl)Cl)cc1`, `COc1cc(NS(=O)(=O)c2ccc(NC(=O)C3CCCO3)cc2)nc(OC)n1` (stereo not drawn) is higher in “hERG current change (%, negative = inhibition) at 10uM” value: -5.39% for the first, 6.87% for the second.

First: O=C(c1ccc(CS(=O)c2cccc(Cl)c2)o1)N1CCOCC1 (stereo not drawn)
Second: NC(=O)C1CCN(C(=O)c2cc3n(n2)C(C(F)(F)F)CC(c2ccco2)N3)CC1 (stereo not drawn)
The “hERG current change (%, negative = inhibition) at 10uM” value of the first is lower: 10.8% for the first, 14.8% for the second.

Compared with `Cc1ccc(CN2CCN(CCCc3ccccc3)CC2CCO)cc1` (stereo not drawn), `Cc1cc(C(=O)Nn2c(-c3ccc(Br)cc3)nc3ccccc3c2=O)ccc1[N+](=O)[O-]` is higher in “hERG current change (%, negative = inhibition) at 10uM” value: -76.4% for the first, 8.86% for the second.

Compared with `Cc1cccc(-c2nc3ccccc3c(=O)n2NC(=O)/C=C/c2ccc([N+](=O)[O-])cc2)c1`, `O=C(/C=C/c1cccc([N+](=O)[O-])c1)Nn1c(-c2ccccc2F)nc2ccccc2c1=O` is higher in “hERG current change (%, negative = inhibition) at 10uM” value: -60.7% for the first, -23.1% for the second.

First: O=C(Nn1c(-c2ccc(Br)cc2)nc2ccccc2c1=O)c1ccc([N+](=O)[O-])cc1
Second: Cc1nc(-c2ccc(Cl)cc2)sc1C1(C)CC(c2ccc(C#N)cc2)=NO1 (stereo not drawn)
The “hERG current change (%, negative = inhibition) at 10uM” value of the first is lower: -66.6% for the first, -29.2% for the second.
